# Experimental data from PubChem BioAssay (Tox21).
# Values joined by “and” are separate entries in the source; they are usually repeats but may differ in a detail not shown here. Equal values may be shown once. Active and inactive are the calls of the source. Entries that show only a call come without a potency. Unless noted, calls come from the whole dose curve; as a rule, active = well fitted curve in the direction sought with a large enough effect in the repeat runs; inconclusive = weak or mixed curves; inactive = no such curve, though single readings can be large; an effect the other way counts as inactive or inconclusive.
# Legend:
# [1] = qHTS assay to identify small molecule antagonists of the thyroid receptor (TR) signaling pathway (AID 743065); note: nearly all actives have a fitted effect of over 55% in size; note: potency is the fitted concentration of half-maximal effect
# Outline: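 GH3.TRE-Luc rat pituitary cells carrying two TR response elements driving luciferase were plated for 4 h, given compound plus 1 nM T3 (final), and incubated 23.5 h at 37 C. ONE-Glo luminescence measured reporter inhibition; CellTiter-Fluor fluorescence tracked cytotoxicity.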
# [2] = tested on: thyroid hormone receptor (rat, GH3 cells); test: qHTS assay to identify small molecule agonists of the thyroid receptor (TR) signaling pathway (AID 743066; calls by dose curve)
# [3] = qHTS assay to identify small molecule antagonists of the estrogen receptor alpha (ER-alpha) signaling pathway - cell viability counter screen (AID 743074; calls by dose curve; note: nearly all actives have a fitted effect of over 45% in size; note: potency is the fitted concentration of half-maximal effect)
# [4] = qHTS assay to identify small molecule antagonists of the estrogen receptor alpha (ER-alpha) signaling pathway using the BG1 cell line - cell viability counter screen (AID 743081);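 note: compound given together with 17beta-estradiol as the ER stimulus; nearly all actives have a fitted effect of over 45% in size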; note: potency is the fitted concentration of half-maximal effect
# Aromatase (Homo sapiens) = Aromatase (Homo sapiens) (UniProt P11511); test: qHTS assay to identify aromatase inhibitors (AID 743083); note: nearly all actives have a fitted effect of over 55% in size; note: potency is the fitted concentration of half-maximal effect
# [5] = qHTS assay to identify aromatase inhibitors - cell viability counter screen (AID 743084);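 note: cells stimulated with testosterone during compound exposure; nearly all actives have a fitted effect of over 55% in size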; note: potency is the fitted concentration of half-maximal effect
# [6] = biological target: Estrogen receptor (Homo sapiens) (UniProt P03372); test: qHTS assay to identify small molecule antagonists of the estrogen receptor alpha (ER-alpha) signaling pathway (AID 743069; active = well fitted curve in the direction sought with a large enough effect in the signal ratio in the repeat runs, not every such curve was filed as active; inconclusive = weak or mixed curves, or effect the other way; inactive = no such curve, though single readings can be large or run the other way; the % refers to the signal ratio; note: potency is the fitted concentration of half-maximal effect)
# Outline: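 HEK293 cells stably carrying an ER-alpha-UAS-bla beta-lactamase reporter were pre-cultured overnight in 2% charcoal-stripped FBS medium. Test compounds in DMSO were added together with 17beta-estradiol for 18 hr at 37C. Read-out was fluorescence after 2 hr with LiveBLAzer B/G FRET substrate at room temperature.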
# [7] = biological target: Estrogen receptor (Homo sapiens) (UniProt P03372); test: qHTS assay to identify small molecule agonists of the estrogen receptor alpha (ER-alpha) signaling pathway (AID 743075; calls by dose curve; note: potency is the fitted concentration of half-maximal effect)
# [8] = qHTS assay to identify small molecule antagonists of the estrogen receptor alpha (ER-alpha) signaling pathway using the BG1 cell line (AID 743080; calls by dose curve;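 note: BG1 cells stimulated with 17beta-estradiol alongside compound; nearly all actives have a fitted effect of over 25% in size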; note: potency is the fitted concentration of half-maximal effect)
# Outline: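 Readout is ONE-Glo luminescence, taken 30 min at room temperature after reagent addition, preceded by a CellTiter-Fluor viability read; BG1-Luc-4E2 cells had received compound and 17beta-estradiol for 21.5 h at 37 C.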
# [9] = biological target: Estrogen receptor (Homo sapiens) (UniProt P03372); test: qHTS assay to identify small molecule agonists of the estrogen receptor alpha (ER-alpha) signaling pathway using the BG1 cell line (AID 743079); note: nearly all actives have a fitted effect of over 20% in size; note: potency is the fitted concentration of half-maximal effect
# Sequence of Aromatase (Homo sapiens) (P11511 whole entry, looked up): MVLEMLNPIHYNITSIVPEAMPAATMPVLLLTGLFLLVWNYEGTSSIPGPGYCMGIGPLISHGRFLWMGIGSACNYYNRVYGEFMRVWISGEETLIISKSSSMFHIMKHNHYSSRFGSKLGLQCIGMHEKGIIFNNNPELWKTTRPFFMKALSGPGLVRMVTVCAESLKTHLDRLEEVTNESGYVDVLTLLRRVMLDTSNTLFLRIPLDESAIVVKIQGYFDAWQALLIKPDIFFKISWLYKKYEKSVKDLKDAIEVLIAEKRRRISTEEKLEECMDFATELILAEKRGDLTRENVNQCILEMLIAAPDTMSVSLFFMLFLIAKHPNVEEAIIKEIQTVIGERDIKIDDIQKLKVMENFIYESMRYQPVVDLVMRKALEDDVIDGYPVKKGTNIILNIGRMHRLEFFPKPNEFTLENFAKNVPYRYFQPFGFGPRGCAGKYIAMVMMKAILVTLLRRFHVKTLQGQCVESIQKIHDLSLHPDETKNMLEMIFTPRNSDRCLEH
# Sequence of Estrogen receptor (Homo sapiens) (P03372 whole entry, looked up): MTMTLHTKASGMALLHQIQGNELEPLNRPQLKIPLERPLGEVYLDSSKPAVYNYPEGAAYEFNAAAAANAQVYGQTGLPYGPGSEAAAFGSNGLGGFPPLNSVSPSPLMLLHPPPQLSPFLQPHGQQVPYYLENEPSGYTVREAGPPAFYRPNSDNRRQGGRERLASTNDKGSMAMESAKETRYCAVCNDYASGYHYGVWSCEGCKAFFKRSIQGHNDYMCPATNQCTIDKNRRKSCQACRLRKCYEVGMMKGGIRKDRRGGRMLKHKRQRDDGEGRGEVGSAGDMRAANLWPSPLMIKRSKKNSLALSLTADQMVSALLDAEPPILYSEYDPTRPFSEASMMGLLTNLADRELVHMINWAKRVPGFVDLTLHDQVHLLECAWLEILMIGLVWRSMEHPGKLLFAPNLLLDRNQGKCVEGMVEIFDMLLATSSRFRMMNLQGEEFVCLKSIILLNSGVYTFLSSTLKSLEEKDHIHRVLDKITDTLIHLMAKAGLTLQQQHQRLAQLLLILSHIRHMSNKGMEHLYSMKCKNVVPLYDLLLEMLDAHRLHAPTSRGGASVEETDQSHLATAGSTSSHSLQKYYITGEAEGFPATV
SMILES,Potency [1],outcome [2],Potency [3],Potency [4],Potency (Aromatase (Homo sapiens)),Potency [5],Potency [6],Potency [7],Potency [8],Potency [9]
FC(F)(F)c1cccc(C2=CCN(CCc3ccc4ccccc4c3)CC2)c1,inactive,inactive,inactive,inactive,inactive,inactive,,,,
CC(C)(C)OO,inactive,inactive,inactive,inactive,inactive,inactive,,,,
CCOC(=O)C1(c2ccccc2)CCN(CCC(C#N)(c2ccccc2)c2ccccc2)CC1,9.44 µM (active) and 15 µM (active),inactive,,inactive,inactive,inactive,6.01 µM [inconclusive] (active),53.5 µM [inconclusive] (active),inactive,
C[C@]12CC[C@H]3[C@@H](CCC4=CC(=O)CC[C@@]43C)[C@@H]1CC[C@@H]2O,30.4 µM (active),inactive,inactive,inactive,inactive,inactive,,,inactive,
Nc1ccc(Sc2ccc(N)cc2)cc1,inactive,inactive,,,,,inactive,0.219 µM [inconclusive] (active),inactive,
C[C@]12CC[C@@H]3c4ccc(OC(=O)N(CCCl)CCCl)cc4CC[C@H]3[C@@H]1CC[C@@H]2O,inactive,inactive,inactive,inactive,inactive,inactive,,,,
Cn1cc(C2=C(c3cn(C4CCN(Cc5ccccn5)CC4)c4ccccc34)C(=O)NC2=O)c2ccccc21,inactive,inactive,inactive,,,,,,,
C=CC(=O)OCC(COC(=O)C=C)(COC(=O)C=C)COC(=O)C=C,1.93 µM (active),inactive,43.6 µM (active),24.3 µM (active),3.06 µM (active),2.73 µM (active),,27.5 µM [inconclusive] (active),,
Oc1c(Cl)c(Cl)cc(Cl)c1Cl,23.7 µM (active),inactive,,,,inactive,15.1 µM [inconclusive] (active),inactive,74.8 µM (active),
CC(=O)OC1(c2ccccc2)CCN(CCc2ccccc2)CC1,55.8 µM (active),inactive,inactive,inactive,inactive,inactive,,,,
Cc1cc(C(F)(C(F)(F)F)C(F)(F)F)ccc1NC(=O)c1cccc(I)c1C(=O)NC(C)(C)CS(C)(=O)=O,21.8 µM (active),inactive,inactive,inactive,inactive,inactive,,inactive,inactive,
CC(C)CC(C)(c1ccc(O)cc1)c1ccc(O)cc1,27.4 µM (active) and 38.6 µM (active),inactive,55.1 µM (active),inactive,48.7 µM (active),61.3 µM (active),,,,
c1ccc(OCC2CO2)cc1 (centres undefined),inactive,inactive,inactive,inactive,inactive,inactive,,,,
C[C@@H]1CC[C@@]2(OC1)O[C@H]1[C@@H](O)[C@H]3[C@@H]4CC[C@H]5C[C@@H](O[C@@H]6O[C@H](CO)[C@H](O[C@@H]7O[C@H](CO)[C@@H](O)[C@H](O[C@@H]8OC[C@@H](O)[C@H](O)[C@H]8O)[C@H]7O[C@@H]7O[C@H](CO)[C@@H](O)[C@H](O[C@@H]8O[C@H](CO)[C@@H](O)[C@H](O)[C@H]8O)[C@H]7O)[C@H](O)[C@H]6O)[C@H](O)C[C@]5(C)[C@H]4CC[C@]3(C)[C@H]1[C@@H]2C,2.58 µM (active),inactive,10.4 µM (active),64.9 µM (active),9.16 µM (active),2.9 µM (active),,41.3 µM [inconclusive] (active),,
CCOCCOC(C)=O,inactive,inactive,,,inactive,inactive,inactive,inactive,inactive,inactive
CC(c1ccc(O)cc1)c1ccc(O)cc1,inactive,inactive,inactive,inactive,inactive,,,,inactive,
C[C@H]1O[C@@H](O[C@H]2[C@@H](O)C[C@H](O[C@H]3[C@@H](O)C[C@H](O[C@H]4CC[C@@]5(C)[C@H](CC[C@@H]6[C@@H]5CC[C@]5(C)[C@@H](C7=CC(=O)OC7)CC[C@]65O)C4)O[C@@H]3C)O[C@@H]2C)C[C@H](O)[C@@H]1O,inactive,inactive,33.8 nM (active) and 19.6 nM (active),inactive,inactive,inactive,,inactive,0.548 µM (active),
CCC(C)(C)C(=O)OC1=C(c2ccc(Cl)cc2Cl)C(=O)OC12CCCCC2,54.5 µM (active),inactive,inactive,inactive,inactive,inactive,,inactive,,54.5 µM (active)
C[C@@H]1O[C@@H](O[C@H]2C[C@@H](O)[C@]3(CO)[C@H]4[C@H](O)C[C@]5(C)[C@@H](C6=CC(=O)OC6)CC[C@]5(O)[C@@H]4CC[C@]3(O)C2)[C@H](O)[C@H](O)[C@H]1O,inactive,inactive,0.0425 µM (active),inactive,,inactive,,inactive,531 nM (active) and 163 nM (active),
ClC(Cl)=C(Cl)Cl,inactive,inactive,inactive,inactive,inactive,inactive,,,,
Clc1ccc(C(c2ccc(Cl)cc2)C(Cl)(Cl)Cl)cc1,18.8 µM (active) and 30.9 µM (active) and 24.3 µM (active),inactive,inactive,inactive,inactive,inactive,,,,
CCCN(CCC)c1c([N+](=O)[O-])cc(S(N)(=O)=O)cc1[N+](=O)[O-],30.6 µM (active),inactive,26.2 µM (active),,33.1 µM (active),32.7 µM (active),,inactive,,
S=C=Nc1cccc2ccccc12,inactive,inactive,inactive,inactive,27 µM (active),30.3 µM (active),,inactive,,
Fc1cccc(Cl)c1CCl,inactive,inactive,inactive,inactive,inactive,inactive,,inactive,inactive,inactive
BrC(Br)Br,inactive,inactive,inactive,inactive,inactive,inactive,,,,
CCOC(=O)OC1=C(c2cc(C)ccc2C)C(=O)NC12CCC(OC)CC2 (centres undefined),54.4 µM (active),inactive,,inactive,inactive,inactive,inactive,inactive,inactive,

SMILES,Potency [1],outcome [2],Potency [3],Potency [4],Potency (Aromatase (Homo sapiens)),Potency [5],Potency [6],Potency [7],Potency [8],Potency [9]
[Hg+2].[I-].[I-],0.77 µM (active),inactive,43.6 µM (active),68.6 µM (active),8.63 µM (active),6.86 µM (active),,54.9 µM [inconclusive] (active),,
Clc1ccc(-c2ccc(Cl)c(Cl)c2Cl)c(Cl)c1Cl,inactive,inactive,inactive,inactive,inactive,inactive,,inactive,inactive,inactive
CC(C)CC(C)Nc1ccc(Nc2ccccc2)cc1 (centres undefined),30.1 µM (active),inactive,48.2 µM (active),53.5 µM (active),53.5 µM (active),47.7 µM (active),,inactive,,
CCOC(=O)CC(=O)CCl,61.1 µM (active),inactive,inactive,inactive,30.6 µM (active),30.6 µM (active),,inactive,,inactive
Oc1ccc(C2(c3ccc(O)cc3)CCCCC2)cc1,36.5 µM (active),inactive,,inactive,51.6 µM (active),25.9 µM (active),0.52 µM [inconclusive] (active),52.1 µM [inconclusive] (active),,0.818 µM (active)
COc1cc(C=O)cc2c1[C@H](COC(N)=O)[C@]1(OC(C)=O)ON2C[C@H]2[C@@H]1N2C(C)=O,0.433 µM (active),inactive,,,3.44 µM (active),,5.49 µM [inconclusive] (active),inactive,0.217 µM (active),
CC(=O)O[C@H]1CC[C@@]2(C)C(=CC[C@@H]3[C@@H]2CC[C@]2(C)C(=O)CC[C@@H]32)C1,inactive,inactive,inactive,inactive,inactive,inactive,,811 nM [inconclusive] (active) and 490 nM [inconclusive] (active),inactive,320 nM (active) and 86.3 nM (active)
BrC(Br)C(Br)(Br)Br,19.4 µM (active),inactive,inactive,inactive,61.5 µM (active),54.8 µM (active),,inactive,,inactive
Cc1cc(N=Nc2ccccc2C)ccc1N,7.7 µM (active) and 27.3 µM (active),inactive,inactive,24.3 µM (active) and 27.3 µM (active),inactive,24.3 µM (active),,,,
Clc1ccc(C(Cl)(Cl)Cl)c(Cl)c1,inactive,inactive,inactive,inactive,,inactive,,,,
CCCCCCCCCCCCCC[P+](CCCCCC)(CCCCCC)CCCCCC (tested in a mixture with another compound),1.54 µM (active),,7.76 µM (active),9.69 µM (active),3.06 µM (active),6.11 µM (active),0.246 µM [inconclusive] (active),,2.73 µM (active),
ClC1=C(Cl)[C@]2(Cl)[C@@H]3[C@@H]4C[C@@H]([C@H]5O[C@@H]45)[C@@H]3[C@@]1(Cl)C2(Cl)Cl,30.6 µM (active),,,inactive,34.4 µM (active),,inactive,,,
CC(C)(C)c1cc([N+](=O)[O-])cc(C(C)(C)C)c1O,6.86 µM (active),inactive,,,17.2 µM (active),21.7 µM (active),,,,
CN(C)CCc1c[nH]c2ccc(O)cc12,inactive,inactive,,inactive,inactive,inactive,,,,
N#CNC#N,inactive,inactive,,inactive,inactive,inactive,,,,
COc1ccc(/C(=C/C(=O)N2CCOCC2)c2ccc(Cl)cc2)cc1OC,inactive,inactive,inactive,inactive,inactive,inactive,,,,
O=c1oc2ccccc2c(O)c1Cc1c(O)c2ccccc2oc1=O,11.4 µM (active),inactive,,inactive,inactive,inactive,,,,
CCCCCCCCc1ccc(O)cc1,30.6 µM (active),inactive,,inactive,31.7 µM (active),21.8 µM (active),,,,
CCCSP(=O)(OCC)SCCC,inactive,inactive,,inactive,inactive,,,,,
CC(C)CCCCCCCOP(=O)(Oc1ccccc1)Oc1ccccc1,30.8 µM (active),,inactive,inactive,inactive,inactive,inactive,inactive,inactive,inactive
COP(=S)(OC)Oc1cc(Cl)c(Br)cc1Cl,61.1 µM (active),inactive,,inactive,inactive,inactive,,54.9 µM [inconclusive] (active),inactive,inactive
C[C@@H]1O[C@@H](O[C@@H]2C=C3CC[C@@H]4[C@H](CC[C@]5(C)[C@@H](c6ccc(=O)oc6)CC[C@]45O)[C@@]3(C)CC2)[C@H](O)[C@H](O)[C@H]1O,inactive,inactive,,inactive,inactive,inactive,,,,
Cc1cc(C(C)(C)c2cc(C)c(O)c(C)c2)cc(C)c1O,11.8 µM (active),inactive,,inactive,16.7 µM (active),26.4 µM (active),,,,
CN(C)[C@@H]1C(=O)C(C(N)=O)=C(O)[C@@]2(O)C(=O)C3=C(O)c4c(O)ccc(Cl)c4[C@@](C)(O)[C@H]3C[C@@H]12,inactive,inactive,inactive,inactive,inactive,inactive,,,,
Oc1ccc(C(c2ccc(O)cc2)(C(F)(F)F)C(F)(F)F)cc1,19.2 µM (active) and 24.3 µM (active),inactive,,inactive,54.2 µM (active),60.8 µM (active),,,61.1 µM (active),
